Results on 10 compounds are retold here after PubChem BioAssay (Tox21).

A short description of assay [1]: Nuclear factor erythroid 2-related factor 2/antioxidant responsive element (Nrf2/ARE) small molecule agonists: qHTS cell viability counter screen in human keratinocytes (AID 1919968; active means well fitted cell-killing curve with a large enough effect in the repeat runs; further: nearly all actives have a fitted effect of over 55% in size; further: potency means the concentration at half of the fitted maximal effect). A digest of the protocol:
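KeratinoSens cells (HaCaT keratinocytes stably carrying an ARE-luciferase reporter) were seeded at 1,500 cells/well and rested 5 h at 37 C/5% CO2. They were then exposed to compounds in DMSO for 23 h. Viability was read by CellTiter-Fluor fluorescence after 1 h.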
In general terms: Quantitative high-throughput screening tests each substance at several concentrations.

Assay [2] in a line: Nuclear factor erythroid 2-related factor 2/antioxidant responsive element (Nrf2/ARE) small molecule agonists: luciferase reporter gene qHTS assay in human keratinocytes (AID 1919969). Further: nearly all actives have a fitted effect of over 35% in size. Further: potency means the concentration at half of the fitted maximal effect. For orientation: A reporter such as luciferase makes a cellular process visible.
Assay [3] addresses Gonadotropin-releasing hormone receptor (Homo sapiens) (UniProt P30968). Briefly: Human gonadotropin-releasing hormone receptor (GnRHR) small molecule agonists, calcium flux assay in GnRHR-HEK293 cells (AID 1920063). Further: nearly all actives have a fitted effect of over 35% in size. The procedure, abridged:
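HEK293 cells stably expressing human GnRHR were plated 18 h at 37 °C, loaded with calcium dye 1 h at 37 °C, then given compound in agonist mode; fluorescence (Ex/Em 480/540) read kinetically for 3 min at 1 s intervals.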
Background: Calcium flux is commonly read through the fluorescence of an indicator in the cells.

The nature of assay [4]: G protein-coupled receptor (GPCR) small molecule agonists, calcium flux assay: HEK293 wild type cell line counter screen (AID 1920065). Further: potency means the concentration at half of the fitted maximal effect. The procedure, abridged: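 Cells were plated and cultured 18 h at 37 C/5% CO2, then loaded with calcium dye for 1 h at 37 C. Compounds in DMSO were pin-transferred in agonist mode, and fluorescence (Ex/Em 480/540) was read kinetically for 3 min at 1 s intervals.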

Assay [5] can be described thus: cAMP Responsive Elements (CRE) small molecule agonists, cell-based qHTS assay (AID 1963590). The procedure, abridged:
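CRE-bla HEK 293T cells in DMEM with 10% dialyzed FBS, NEAA, pyruvate and 25 mM HEPES were plated 18 h at 37 C/5% CO2, then exposed to compounds in DMSO for 3 h before LiveBLAzer B/G FRET substrate addition.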

Assay [6] can be described thus: cAMP Responsive Elements (CRE) small molecule antagonists, cell-based qHTS assay (AID 1963591; active means well fitted inhibition curve with a large enough effect in the signal ratio in the repeat runs, not every such curve was filed as active; the % refers to the signal ratio; further: potency means the concentration at half of the fitted maximal effect). The procedure, abridged:
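CRE-bla HEK293T cells were plated 18 h at 37 °C/5% CO2, pinned with compound in DMSO, then stimulated with NKH477 at 0.25 uM final for 3 h. LiveBLAzer B/G FRET substrate was added and plates incubated 2 h at room temperature.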

Assay [7] concerns the target Beta-2 adrenergic receptor (Homo sapiens) (UniProt P07550). Briefly: Adrenergic beta2 receptor (ADRB2) small molecule antagonists, cell-based qHTS assay (AID 1963592). Further: nearly all actives have a fitted effect of over 50% in size. Further: potency means the concentration at half of the fitted maximal effect. A digest of the protocol: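 Cells (CHO, stable ADRB2 overexpression) incubated 18-20hr at 37C; compounds added from DMSO; agonist mix (1nM isoproterenol, 100uM IBMX, 25uM Ro-20-1724) added; 0.5hr RT; d2-cAMP and anti-cAMP-cryptate added; 1hr RT; 665/615 nm read.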

For assay [8] the target is unchanged. Briefly: Adrenergic beta2 receptor (ADRB2) small molecule agonists, cell-based qHTS assay (AID 1963593).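 Further: CHO cells stably overexpressing human ADRB2.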 The procedure, abridged:
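CHO cells stably over-expressing ADRB2 were plated overnight at 37C, then dosed with compounds plus a stimulation mix containing 100uM IBMX and 25uM Ro-20-1724 for 0.5hr at room temperature. cAMP was measured by HTRF competition, 1hr.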

Assay [9] concerns the target D(2) dopamine receptor (Homo sapiens) (UniProt P14416). Briefly: Dopamine D2 receptor (DRD2) small molecule agonists, cell-based qHTS assay (AID 1963594). Further: nearly all actives have a fitted effect of over 35% in size. The procedure, abridged:
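HEK293 cells stably expressing human DRD2, pre-treated with PDE inhibitor Ro20-1724 (0.1 mM final) and compound 10 min at room temperature, then stimulated with NKH477 (200nM […]) for 30 min. cAMP read by HTRF (665/620 nm).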

Assay [10] shares this target. Briefly: Dopamine D2 receptor (DRD2) small molecule antagonists, cell-based qHTS assay (AID 1963595; active means well fitted inhibition curve with a large enough effect in the signal ratio in the repeat runs, with a control signal flat; the % refers to the signal ratio). The procedure, abridged: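 Antagonist mode in DRD2-HEK293 cells: after compound addition with 0.1 mM Ro20-1724, cells received quinpirole (12 nM) and NKH477 (200 nM) for 30 min at room temperature; HTRF cAMP read after 1 h detection.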
Assay [11] can be described thus: p53 small molecule agonists, cell-based qHTS assay with human liver microsomes (AID 1963577).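 Further: p53 response element beta-lactamase reporter cells with liver microsomes plus NADPH.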 A digest of the protocol:
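p53RE-bla cells; 5 h settle, 37 C/5% CO2; cpd + HLM 0.5 mg/mL + NADPH 0.5 mg/mL (final); 16 h 37 C; LiveBLAzer 2 h RT dark; fluorescence readout.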

Assay [12] can be described thus: p53 small molecule agonists, cell-based qHTS assay with rat liver microsomes (AID 1963578). The procedure, abridged: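 Rat liver microsome activation: microsomes 0.5 mg/mL, NADPH 0.5 mg/mL final; p53RE-bla cells, 16 h 37 C; LiveBLAzer readout, 2 h RT dark.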
The nature of assay [13]: p53 small molecule agonists, cell-based qHTS assay with human liver microsomes: qHTS cell viability counter screen (AID 1963579). Further: nearly all actives have a fitted effect of over 45% in size. Further: potency means the concentration at half of the fitted maximal effect. The procedure, abridged: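 Luminescent CellTiter-Glo read-out, 30 min at room temperature, gauged cytotoxicity in p53RE-bla cells exposed 16 h at 37 C to DMSO-dissolved compounds with metabolic activation by human liver microsomes and NADPH, each 0.5 mg/mL final.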

Assay [14] can be described thus: p53 small molecule agonists, cell-based qHTS assay with rat liver microsomes: qHTS cell viability counter screen (AID 1963580). Further: nearly all actives have a fitted effect of over 45% in size. Further: potency means the concentration at half of the fitted maximal effect. The procedure, abridged: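 p53RE-bla HCT-116 cells were exposed 16 h at 37 C to compounds with rat liver microsomes (0.5 mg/mL) and NADPH (0.5 mg/mL). Viability was measured in the same wells as ATP content by CellTiter-Glo luminescence.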

A short description of assay [15]: p53 small molecule agonists, cell-based qHTS assay: qHTS cell viability counter screen (AID 1963581). Further: nearly all actives have a fitted effect of over 45% in size. Further: potency means the concentration at half of the fitted maximal effect. The procedure, abridged: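 p53RE-bla HCT-116 cells were exposed to compounds for 16 h at 37 C; after the beta-lactamase FRET read in the same wells, CellTiter-Glo was added and luminescence (intracellular ATP) read after 30 min at room temperature.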
Assay [16] in a line: p53 small molecule agonists, cell-based qHTS assay (AID 1963582; active means well fitted activation curve with a large enough effect in the signal ratio in the repeat runs, not every such curve was filed as active; the % refers to the signal ratio). A digest of the protocol:
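p53RE-bla beta-lactamase reporter cells rested 5 h at 37 C/5% CO2, then received compounds in DMSO by pin transfer and were incubated 16 h at 37 C. LiveBLAzer B/G FRET substrate was loaded for 2 h at room temperature before fluorescence reading.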

Assay [17] deals with 5-hydroxytryptamine receptor 2A (Homo sapiens) (UniProt P28223). Briefly: 5-hydroxytryptamine receptor 2A (HTR2A) small molecule antagonists, cell-based qHTS assay (AID 1963586). Further: nearly all actives have a fitted effect of over 45% in size. Further: potency means the concentration at half of the fitted maximal effect. The procedure, abridged:
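Antagonist-mode intracellular calcium assay: DOI (4 nM) added after 5 min compound pre-incubation at room temperature to dye-loaded HTR2A-CHO cells. Fluorescence followed for 3 min, sampled every second.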

Assay [18] has the same target. Briefly: 5-hydroxytryptamine receptor 2A (HTR2A) small molecule agonists, cell-based qHTS assay (AID 1963587). Further: nearly all actives have a fitted effect of over 30% in size. The procedure, abridged: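 CHO cells stably expressing human HTR2A, plated 18 h, loaded with calcium dye 1 h at 37 C. Agonist mode: compounds added and intracellular calcium fluorescence recorded kinetically for 2 min at 1 sec intervals.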
Assay [19] deals with Muscarinic acetylcholine receptor M1 (Homo sapiens) (UniProt P11229). Briefly: Cholinergic receptor muscarinic 1 (CHRM1) small molecule antagonists, cell-based qHTS assay (AID 1963588). Further: nearly all actives have a fitted effect of over 40% in size. The procedure, abridged:
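CHRM1-CHO calcium-flux assay, antagonist mode. Cells were seeded 18 h, dye-loaded 1 h at 37 C and given compound for 5 min at RT, then acetylcholine was added at 50nM. FDSS fluorescence was read 3 min; 15 concentrations, three runs.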

For assay [20] the target is unchanged. Briefly: Cholinergic receptor muscarinic 1 (CHRM1) small molecule agonists, cell-based qHTS assay (AID 1963589). Further: nearly all actives have a fitted effect of over 35% in size. The procedure, abridged:
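CHO cells stably expressing human CHRM1, seeded 18 h at 37 C/5% CO2, dye-loaded 1 h at 37 C, then given compound in agonist mode; intracellular calcium fluorescence read kinetically at 1 s intervals. Fifteen concentrations, three independent runs.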

Where “and” joins values, the source holds several entries; their conditions need not be identical. Equal entries are not always repeated. Results filed as inconclusive are left out. Some compounds were tested as several samples or in several runs, with calls that do not always agree. Calls of active or inactive are those of the source. Unless noted, the call rests on the fitted dose curve.

Chain of 5-hydroxytryptamine receptor 2A (Homo sapiens) (P28223 whole entry, looked up): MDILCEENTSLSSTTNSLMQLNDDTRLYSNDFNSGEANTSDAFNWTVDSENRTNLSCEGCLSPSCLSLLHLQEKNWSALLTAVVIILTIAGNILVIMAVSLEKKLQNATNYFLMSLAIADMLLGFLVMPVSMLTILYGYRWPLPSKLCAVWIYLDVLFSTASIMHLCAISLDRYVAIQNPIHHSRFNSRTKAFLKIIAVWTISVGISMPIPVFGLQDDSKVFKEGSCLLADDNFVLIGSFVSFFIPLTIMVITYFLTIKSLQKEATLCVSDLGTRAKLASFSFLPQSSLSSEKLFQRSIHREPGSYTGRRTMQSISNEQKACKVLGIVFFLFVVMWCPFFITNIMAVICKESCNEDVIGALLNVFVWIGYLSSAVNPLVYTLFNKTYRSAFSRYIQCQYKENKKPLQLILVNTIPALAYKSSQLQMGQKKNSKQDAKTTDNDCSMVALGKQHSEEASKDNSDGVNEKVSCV
Chain of Beta-2 adrenergic receptor (Homo sapiens) (P07550 whole entry, looked up): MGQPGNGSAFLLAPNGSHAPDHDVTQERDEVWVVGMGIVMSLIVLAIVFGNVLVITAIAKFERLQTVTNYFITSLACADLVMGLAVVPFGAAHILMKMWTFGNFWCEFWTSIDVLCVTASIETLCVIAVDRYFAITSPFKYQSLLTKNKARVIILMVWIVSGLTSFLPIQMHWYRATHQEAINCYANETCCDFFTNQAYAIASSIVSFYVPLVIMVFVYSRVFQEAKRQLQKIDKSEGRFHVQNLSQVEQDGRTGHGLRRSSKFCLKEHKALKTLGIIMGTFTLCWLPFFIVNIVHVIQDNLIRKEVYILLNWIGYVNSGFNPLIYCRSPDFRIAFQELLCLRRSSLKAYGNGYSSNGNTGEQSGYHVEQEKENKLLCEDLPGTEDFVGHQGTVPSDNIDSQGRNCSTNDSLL
Chain of D(2) dopamine receptor (Homo sapiens) (P14416 whole entry, looked up): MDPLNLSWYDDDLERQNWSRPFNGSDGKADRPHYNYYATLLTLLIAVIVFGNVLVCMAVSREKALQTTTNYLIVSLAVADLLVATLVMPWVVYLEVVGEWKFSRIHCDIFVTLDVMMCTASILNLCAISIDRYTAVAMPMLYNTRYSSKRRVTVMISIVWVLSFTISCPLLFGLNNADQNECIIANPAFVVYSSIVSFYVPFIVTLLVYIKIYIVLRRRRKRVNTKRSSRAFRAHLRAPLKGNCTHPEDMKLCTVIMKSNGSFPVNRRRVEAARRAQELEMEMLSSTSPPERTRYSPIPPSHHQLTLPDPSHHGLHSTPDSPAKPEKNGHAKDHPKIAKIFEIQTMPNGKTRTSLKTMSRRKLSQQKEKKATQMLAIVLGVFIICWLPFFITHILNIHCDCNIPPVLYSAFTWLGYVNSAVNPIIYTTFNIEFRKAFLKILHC
Chain of Muscarinic acetylcholine receptor M1 (Homo sapiens) (P11229 whole entry, looked up): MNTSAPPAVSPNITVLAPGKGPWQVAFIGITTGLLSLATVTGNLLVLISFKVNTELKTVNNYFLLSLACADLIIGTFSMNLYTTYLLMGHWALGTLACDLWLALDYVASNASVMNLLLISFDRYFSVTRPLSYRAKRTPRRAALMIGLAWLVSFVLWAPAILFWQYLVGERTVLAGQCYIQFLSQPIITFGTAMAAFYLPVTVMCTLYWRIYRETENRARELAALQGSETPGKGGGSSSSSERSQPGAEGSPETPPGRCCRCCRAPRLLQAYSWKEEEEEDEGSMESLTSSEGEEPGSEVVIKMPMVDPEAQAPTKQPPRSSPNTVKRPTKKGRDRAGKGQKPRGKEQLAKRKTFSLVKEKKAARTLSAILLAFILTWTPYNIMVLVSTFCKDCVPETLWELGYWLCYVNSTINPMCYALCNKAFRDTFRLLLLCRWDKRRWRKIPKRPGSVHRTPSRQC
Chain of Gonadotropin-releasing hormone receptor (Homo sapiens) (P30968 whole entry, looked up): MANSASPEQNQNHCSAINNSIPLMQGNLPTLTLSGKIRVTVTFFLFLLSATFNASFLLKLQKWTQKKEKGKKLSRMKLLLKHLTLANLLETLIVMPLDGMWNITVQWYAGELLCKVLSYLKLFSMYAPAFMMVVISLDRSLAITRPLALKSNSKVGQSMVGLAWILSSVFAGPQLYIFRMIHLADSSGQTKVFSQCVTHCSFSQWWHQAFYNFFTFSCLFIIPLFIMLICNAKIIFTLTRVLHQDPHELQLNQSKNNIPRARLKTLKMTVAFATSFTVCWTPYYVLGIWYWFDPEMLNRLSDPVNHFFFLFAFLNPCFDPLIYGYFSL

As for `CCN(CC)C(=S)SSC(=S)N(CC)CC`, the Potency is 96.9 nM (active) and 99.2 nM (active) and 29.8 µM (active) in assay [1]; “inactive and 25.1 µM (active)” in [4]; 1.19 µM (active) in [6]. Also, the Potency entry in assay [2], in [3], in assay [5], in assay [7], in assay [8] and in [9] was “inactive” throughout. For the same compound, the Potency entry in [10] was “inactive”.
Turning to `CCCC(CCC)C(=O)O`, the Potency entry in assay [1], in assay [2], in [3], in assay [4], in [5] and in [6] was “inactive” throughout. The Potency entry in assay [7], in [8], in assay [9] and in assay [10] was “inactive” each time.
On to `CS(=O)(=O)c1ccc([C@@H](O)[C@@H](CO)NC(=O)C(Cl)Cl)cc1`, for which the Potency result in assay [1], in [2], in [3], in [11], in assay [12] and in assay [13] was “inactive” throughout. For the same compound, the Potency entry in assay [14], in [15], in assay [16], in assay [5], in assay [6] and in assay [7] was “inactive” each time. Besides, the Potency entry in assay [9] and in [10] was “inactive” in each case.
Turning to `Cn1cc[nH]c1=S`, the Potency in [1] is 54.4 µM (active) and inactive; in [2] it was 27.3 µM (active) and inactive. The Potency result in assay [3], in assay [4], in assay [5], in assay [6], in assay [7] and in assay [8] was “inactive” throughout. Moreover, the Potency entry in assay [10] is “inactive”.
In the case of `CC/C(C)=N/O`, the Potency entry in assay [1], in assay [2], in assay [3], in assay [11], in assay [13] and in assay [14] was “inactive” each time. Also, the Potency result in assay [15], in assay [16], in assay [17], in assay [18], in [19] and in assay [20] was “inactive” each time. In addition, the Potency result in [5], in assay [6], in assay [7], in assay [8], in assay [9] and in assay [10] was “inactive” in each case.
As for `CCn1cc(C(=O)O)c(=O)c2ccc(C)nc21`, the Potency result in assay [1], in [2], in assay [3], in assay [4], in assay [15] and in [18] was “inactive” throughout. Further, the Potency result in assay [19], in assay [20], in [7], in assay [8], in [9] and in assay [10] was “inactive” each time. For the same compound, the Potency result in assay [17] is “inactive and 3.34 µM (active)”.
In the case of `Oc1c(Cl)cc(Cl)c(Cl)c1Cc1c(O)c(Cl)cc(Cl)c1Cl`, the Potency in assay [1] was 21.6 µM (active) and 30.6 µM (active) and 26.6 µM (active); in [2], 24.3 µM (active); in assay [13], 36.3 µM (active) and inactive; in assay [14], 18.2 µM (active) and 32.4 µM (active); in assay [15] it was 18.2 µM (active); in assay [7] it was “inactive and 48.6 µM (active)”. The Potency result in [3], in assay [11], in [12], in assay [9] and in assay [10] was “inactive” throughout.
For `Brc1ccc(Br)c(Br)c1`, the Potency result in assay [1], in assay [2], in [3], in [11], in [12] and in [13] was “inactive” each time. The Potency result in assay [14], in assay [15], in [16], in assay [17], in [18] and in [19] was “inactive” throughout. Besides, the Potency result in [20], in assay [5], in assay [6], in [9] and in assay [10] was “inactive” each time.
With `C/C=C/c1ccc(OC)cc1`, the Potency result in assay [1], in assay [2], in [3], in [13], in [14] and in assay [15] was “inactive” throughout. For the same compound, the Potency entry in [17], in [18], in assay [19], in assay [20], in assay [5] and in assay [6] was “inactive” in each case. In addition, the Potency entry in assay [8], in assay [9] and in [10] was “inactive” in each case.
For the compound `C=Cc1cccc(C)c1`, the Potency result in assay [1], in [2], in assay [3], in assay [11], in assay [12] and in assay [13] was “inactive” in each case. For the same compound, the Potency entry in [14], in [15], in [16], in assay [17], in assay [18] and in [19] was “inactive” in each case. Moreover, the Potency result in [20], in [5], in [6], in [7], in assay [9] and in [10] was “inactive” each time.
